Screening results (PubChem BioAssay)
CHO-K1 Ca ag – M1 agonist counterscreen hit in parental CHO-K1 cells; Fluo-8 calcium fluorescence; scaled to maximal ATP response, vehicle zero; activation, % at 3 µM; 360,000 tested, 0.48% active; in the data active means activation above about 15%;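 further: untransfected CHO-K1 host cells lacking M1 receptor as counterscreen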
CHRM1 antagonist – antagonists of human M1 muscarinic receptor. 360,000 tested, 1.3% active. CHO-K1 hM1, Fluo-8 calcium fluorescence, ACh EC80 antagonist. P11229. AID 588852. inhibition, % at 3 µM;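 active means percent inhibition above its own plate's cutoff, namely the mean of that plate's compound wells plus 3 SD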;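 further: peak over basal fluorescence ratio during 140 s after agonist addition; 0% = ACh EC80 plus DMSO and 100% = DMSO alone without agonist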
Target sequence (P11229 whole entry, looked up): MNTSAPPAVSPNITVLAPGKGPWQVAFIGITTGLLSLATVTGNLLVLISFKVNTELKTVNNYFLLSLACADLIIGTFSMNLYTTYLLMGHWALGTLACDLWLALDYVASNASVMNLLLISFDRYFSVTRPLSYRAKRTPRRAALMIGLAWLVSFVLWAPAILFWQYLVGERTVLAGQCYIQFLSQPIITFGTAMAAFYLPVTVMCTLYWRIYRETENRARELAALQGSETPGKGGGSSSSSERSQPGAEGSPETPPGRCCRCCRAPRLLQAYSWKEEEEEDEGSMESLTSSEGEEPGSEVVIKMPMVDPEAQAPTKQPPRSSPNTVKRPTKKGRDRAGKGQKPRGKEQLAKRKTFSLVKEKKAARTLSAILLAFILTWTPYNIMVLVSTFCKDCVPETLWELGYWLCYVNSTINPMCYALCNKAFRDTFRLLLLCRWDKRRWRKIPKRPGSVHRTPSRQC
CHRM1 agonist – agonists of human M1 muscarinic receptor | P11229 | CHO-K1 hM1, Fluo-8 calcium fluorescence, agonist mode; 0% DMSO, 100% acetylcholine EC100 | activation, % at 3 µM | 360,000 tested, 0.33% active;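 active means activation above the run's mean compound activation plus 3 SD, cut at about 16% in these data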;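 further: peak over basal fluorescence ratio within a 140 s kinetic read after compound addition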
CHO-K1 Ca PAM – counter-screen for M1 PAMs: effect in parental CHO-K1 cells | ATP EC20, Fluo-8 calcium fluorescence; 0% at ATP EC20, 100% at ATP max | activation, % at 3 µM | 360,000 tested, 0.02% active | AID 602247;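 active means activation above the run cutoff, the mean activation of all test compounds plus 3 SD, cut at about 40% in these data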;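 further: peak over basal fluorescence ratio in a 140 s read after ATP addition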
CHRM1 PAM – potentiates human M1 receptor response to acetylcholine. CHO-K1 hM1, Fluo-8 calcium fluorescence, ACh EC20; 0% = ACh EC20, 100% = maximal ACh. AID 588819. 360,000 tested, 0.088% active. activation, % at 3 µM; in the data active means activation above about 19%, passing the limit was not always enough
CHO-K1 Ca antag – counter-screen for M1 antagonists: effect in parental CHO-K1 cells; inhibition, % at 3 µM; AID 602250; ATP-induced calcium, Fluo-8 fluorescence; 360,000 tested, 0.6% active;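 active means inhibition above a per-plate cutoff, the plate's mean sample inhibition plus 3 SD, cut at about 24% in these data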;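 further: 0% = DMSO plus EC80 ATP and 100% = DMSO alone without ATP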
The depositor's hits bear a star. In the library only some 2.3% were active in any assay of this set; here they are far more common.

SMILES	CHO-K1 Ca ag	CHRM1 antagonist	CHRM1 agonist	CHO-K1 Ca PAM	CHRM1 PAM	CHO-K1 Ca antag
COc1cccc(CNC2CN3CCC2CC3)c1OC (centres undefined)	0.6	73.1*	-11.8	18.3	-34.9	-25.9
Cc1c2ccncc2c(C)c2c1[nH]c1ccccc12	5.1	-13.9	1.6	10.2	-5.1	13.6
CC1CCC(NCCc2ccc3c(c2)OCO3)CC1 (centres undefined)	2.3	33.9*	-10.2	11.0	-29.6	-24.6
CCN(CC(=O)Nc1ccc(C#N)c(Cl)c1)CC(=O)NC1CCS(=O)(=O)C1 (centres undefined)	0.4	10.8	4.4	-18.2	10.1	25.3*
COc1cccc(C2(O)CCN(Cc3ccncc3)CC2)c1	-0.4	-5.2	-5.8	-8.2	8.5	24.2*
CC1=C(O)C(=O)C=C2C1=CC=C1C2(C)CCC2(C)C3CC(C)(C(=O)O)CCC3(C)CCC12C (centres undefined)	5.7	35.3	0.2	5.7	-6.0	36.9*
NCc1cc(=O)[nH]o1	0.2	-37.4	-2.5	4.9	10.6	-4.9
O=C1Nc2ccccc2C(c2ccccc2)=NC1O (centres undefined)	0.1	-14.5	-2.2	3.5	17.8	-16.7
Cn1c(O)c(/C=C/C=Nc2ccccc2)c(=O)n(C)c1=S	28.3*	34.4*	58.5*	7.5	-16.6	13.8
COc1ccccc1CC(=O)N1CCN(CCc2ccccc2)CC1	0.6	-11.3	-3.8	-23.7	7.5	24.9*
CSc1ccc(C(=O)C2CCCN(Cc3cccnc3)C2)cc1 (centres undefined)	5.2	33.9*	-12.8	11.3	-32.9	-3.1
NC1C2CN3CCN(C2)CC1(c1ccccc1)C3 (centres undefined)	0.4	-31.4	-2.8	15.7	7.9	-15.6
Cc1ccc(C2N(c3ccccn3)C(=O)C3CCCN32)o1 (centres undefined)	0.3	-8.3	-8.9	11.3	12.9	3.8
CC(=O)OC1N=C(c2ccccc2)c2ccccc2NC1=O (centres undefined)	0.5	-30.2	0.4	3.4	-0.2	-11.8
CCN(CC)c1ccc(/C=C2\C(=O)NC(=S)N(c3ccc(OC)cc3OC)C2=O)o1	23.2*	4.0	12.9	17.4	0.7	-1.5
Nc1c2c(nc3sc4c(c13)CCCC4)CCCCC2	3.6	35.9*	-3.4	27.2	-20.3	-13.1
CCc1nn2c(=O)c(F)c(N3CCNCC3)nc2s1	0.0	11.6	-5.5	-8.3	-9.3	-1.1
CC(C)OS(C)(=O)=O	0.7	-9.2	-1.0	12.3	6.2	-14.7
N#CCCn1cc(C(=O)Nc2ccc(F)cc2)c(-c2ccc([N+](=O)[O-])cc2)n1	0.7	-8.3	-4.5	-2.0	7.0	-0.7
Cc1cc(C=C2C(=O)N(C)C(=S)N(C)C2=O)c(C)n1-c1cccnc1	1.3	-2.4	-4.5	16.7	4.7	-4.7
CN1CCC(N(C)c2nc(-c3ccc([N+](=O)[O-])cc3)nc3ccccc23)CC1	2.3	-3.0	-2.2	19.2	-4.2	-11.3
COC(=O)C1=C(c2ccc(S(C)(=O)=O)cc2)C[C@@H]2CC[C@H]1N2C(=O)NCC1CC1	0.1	-7.2	-4.1	-21.7	7.0	-1.2
CCN(CC)c1ccc(C=C2C(=O)N(C)C(=S)N(C)C2=O)o1	4.7	-1.0	-1.2	22.2	4.0	-8.2
COC(=O)C1=C(c2ccc(OCc3ccccc3)c(F)c2)C[C@@H]2CC[C@H]1N2C	2.4	28.7*	-8.2	11.1	-24.4	-11.3
